Here are results for 48 compounds from PubChem BioAssay AID720540 (National Center for Advancing Translational Sciences (NCATS), 2013).

In all, about 1,300 compounds went through this assay and about 460 (35%) were called active. Not shown: some 39% with an inconclusive outcome. This is one part of the list. A number with no mark means an inactive call. The call rests on the fitted dose curve; in most records, active means well fitted inhibition curve with a large enough effect; inconclusive means small, poorly fitted or top-dose-only effect; inactive means flat fitted curve, though single readings scatter.

Chain of Protein phosphatase EYA2 (Homo sapiens) (O00167 whole entry, looked up): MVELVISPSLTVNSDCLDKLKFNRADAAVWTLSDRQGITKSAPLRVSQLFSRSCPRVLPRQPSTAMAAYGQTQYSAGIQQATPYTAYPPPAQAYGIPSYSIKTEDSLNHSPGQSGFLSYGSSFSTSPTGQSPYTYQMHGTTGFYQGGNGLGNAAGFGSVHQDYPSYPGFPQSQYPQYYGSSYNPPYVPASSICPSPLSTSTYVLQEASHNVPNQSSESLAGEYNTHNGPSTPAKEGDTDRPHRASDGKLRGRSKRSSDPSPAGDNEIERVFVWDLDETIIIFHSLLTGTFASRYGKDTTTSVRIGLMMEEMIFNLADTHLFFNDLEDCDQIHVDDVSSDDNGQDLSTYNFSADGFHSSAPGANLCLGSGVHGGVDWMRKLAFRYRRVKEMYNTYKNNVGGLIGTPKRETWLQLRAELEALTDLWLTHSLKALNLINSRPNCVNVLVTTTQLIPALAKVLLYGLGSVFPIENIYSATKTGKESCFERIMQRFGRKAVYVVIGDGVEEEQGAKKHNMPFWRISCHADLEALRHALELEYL

The test concerns the target Protein phosphatase EYA2 (Homo sapiens) (UniProt O00167). In words: qHTS for Inhibitors of the Phosphatase Activity of Eya2: Confirmatory Assay for Cherry-picked Compounds. Further: nearly all actives have a fitted effect of over 65% in size.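 On activity change, negative = inhibition: 0% = DMSO wells and -100% = EGTA control giving full inhibition.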 The conditions noted are these: purified EYA2 phosphatase activity, qHTS confirmation; series mostly up to 46.1 µM; activity change, negative = inhibition: at the top concentration. From the text:
The Eya protein family is an essential co-activator of the Six1 transcription factor. Six1 is a developmental gene that is abnormally re-expressed in a large percentage of breast cancers. This over-expression plays a causal role in the initiation and metastatic development of breast cancers. The Eya family of protein is also found to contain a unique HAD phosphatase domain with protein tyrosine phosphatase activity which can potentially play a role in Six1-mediated breast tumorigenesis. Recently, Eya2 is found to dephosphorylate the histone variant H2AX and direct cells towards DNA repair instead of apoptosis in the event of DNA damage.
A 1536 well format, fluorescence based qHTS assay was developed and used to target the phosphatase activity of Eya2 (AID 488837). Inhibitors found against Eya2 could serve as potential therapeutic tools to inhibit Six1-mediated breast tumorigenesis and to increase the efficiency of radiation and certain chemo therapy. This assay assessed the activity of the primary screen cherry-picked compounds against Eya2. Inhibition is the desired outcome for this assay.
NIH Chemical Genomics Center [NCGC]
NIH Molecular Libraries Probe Centers Network [MLPCN]
Assay Submitter (PI): Rui Zhao, University of Colorado Denver
Eya2 enzyme and 3-O-methyl-fluorescein phosphate (OMFP) substrate working solutions were reconstituted in the buffer reagent consist of 50 mM HEPES pH 7.5, 50 mM NaCl, […], 0.05% BSA and 1 mM DTT. One and a half microliter of 0.2 uM Eya2 working solution was dispensed in a 1536 well Greiner plate (black, medium bind). Twenty-three nanoliter of test compounds and control compound EGTA was transferred to the assay plate using the Kalypsys robotic system equipped with a 1536 pin head. The plate was incubated at room temperature for 10 minutes. One and a half microliter of the 50 uM the OMFP substrate was then dispensed to the assay plate and incubated at room temperature for additional 10 min. The fluorescence signal was read using the PerkinElmer ViewLux plate reader using a 485 nm excitation and 525 nm emission filters. The data was normalized to the positive control for maximum inhibition and DMSO treated wells as negative control.
As for `CCn1nc(C(=O)Nc2nc(-c3ccccn3)cs2)c2ccccc2c1=O`, the Potency is 4.26 µM (active).

As for `O=C1C(NS(=O)(=O)c2ccc(Br)cc2)=C(N2CCCCC2)C(=O)c2ccccc21`, the Potency is 8.49 µM (active).

Take `CC(NC(=O)c1cc2c(s1)CS(=O)(=O)C2)c1ccccc1` (stereo not drawn): the “activity change, negative = inhibition” value is -5.13%.

As for `COc1ccc(-c2csc(-c3ccc(C(=O)O)cc3)n2)cc1`, the “activity change, negative = inhibition” value is -19.6%.

For `Cc1cnc2ccc(I)cc2c1/C=C/c1ccc(N(C)C)cc1`, the Potency was 7.57 µM (active).

Regarding `Cc1ccc(C(=O)N/C(=C\c2ccco2)C(=O)NCCCn2ccnc2)cc1`, the Potency is 4.26 µM (active).

On to `O=C(Cn1c(S(=O)(=O)Cc2ccccc2)nc2ccccc21)N1CCCCC1`, for which the “activity change, negative = inhibition” value was -2.49%.

Take `CCc1cnc2ccccc2c1/C=C/c1ccc(N(C)C)cc1`: the Potency was 7.57 µM (active).

With `Oc1c(Br)cc(Br)cc1CNc1cccc2cccnc12`, the Potency is 7.57 µM (active).

Regarding `Cn1ccc2c(N3CCCC3)cc3c(c21)C1CCC3C1` (stereo not drawn), the Potency was 21.3 µM (active).

For `NC(N)=Nc1nc2cc([N+](=O)[O-])ccc2o1`, the “activity change, negative = inhibition” value was -25%.

In the case of `S=c1[nH]nc(-c2ccccn2)n1/N=C/c1ccc(Br)s1`, the Potency is 16.9 µM (active).

In the case of `CN(C1=C(N2CCCCC2)C(=O)c2ccccc2C1=O)c1ccccc1`, the Potency was 1.2 µM (active).

For `CC1CCN(CC2C(=O)O[C@@H]3C[C@@]4(C)CCC[C@H](C)C4=C[C@H]23)CC(C)(C)C1` (stereo partly drawn), the “activity change, negative = inhibition” value is -19.1%.

`COc1ccc2c(c1)-c1c(ssc1=S)C(C)(C)N2S(=O)(=O)c1ccc(C)cc1`: the Potency is 16.9 µM (active).

As to `O=c1c(CO)cc(CO)cc(CO)c1O`, the Potency is 5.36 µM (active).

Take `O=C(Nc1ccc(F)cc1)c1ccc2[nH]c(=O)c(=O)[nH]c2c1`: the Potency was 4.78 µM (active).

With `Cc1cc(=O)n2[nH]c(Nc3cccc(Cl)c3)nc2n1`, the “activity change, negative = inhibition” value is -20.9%.

Turning to `CC(C)S(=O)(=O)c1cnc(-c2ccccn2)nc1N`, the Potency was 16.9 µM (active).

Take `Cc1nn(-c2ccccc2)c2c1C(c1cccnc1)N1C=C(S(=O)(=O)N3CCCCC3)C=CC1=N2` (stereo not drawn): the “activity change, negative = inhibition” value was -26.3%.

For the compound `Cc1nn2c(c1-c1ccccc1)NC1=C(C(=O)CCC1)C2c1ccccc1` (stereo not drawn), the “activity change, negative = inhibition” value is -15.1%.

`Oc1c(C(c2ccc(Cl)cc2)N2CCCC2)cc(Cl)c2cccnc12` (stereo not drawn): the Potency is 6.75 µM (active).

`CCN(CC)C(=O)CC(c1ccc(OC)cc1)c1c(OC)cc(OC)c2ccc(=O)oc12` (stereo not drawn): the “activity change, negative = inhibition” value is -8.28%.

As to `O=C(Cc1ccc(F)cc1)Oc1ccc(C(=S)N2CCCC2)cc1`, the Potency is 15.1 µM (active).

As for `COc1cc2c(cc1OC)-c1cc(Nc3ccccc3)nc(=O)n1CC2`, the Potency is 6.75 µM (active).

Regarding `CC1(C)CC(=O)C(C2C3=C(CC(C)(C)CC3=O)Oc3c(Br)cc(Br)cc32)=C(O)C1` (stereo not drawn), the Potency was 3.79 µM (active).

For the compound `Nc1nccnc1C(=O)OCC(=O)Nc1ccc2[nH]c(=O)[nH]c2c1`, the Potency is 13.5 µM (active).

With `O=C(c1cccs1)N1CCC(c2nc3c(nnn3Cc3cccc(Cl)c3)c(=O)[nH]2)CC1`, the Potency is 10.7 µM (active).

As to `COc1cccc2c1C(=O)/C(=C/c1ccc(N(C)C)cc1)C2`, the Potency is 4.26 µM (active).

In the case of `O=C(O)c1c(Br)c(Br)c(Br)c(Br)c1C1c2ccc(O)cc2Oc2cc(O)ccc21`, the Potency is 1.35 µM (active).

Take `COc1ccc(-c2cn3c(C)c(C(=O)NCc4ccc5c(c4)OCO5)sc3n2)cc1`: the “activity change, negative = inhibition” value was -15.9%.

As for `COc1ccc(C(NC(C)=O)c2cc(Cl)c3cccnc3c2O)cc1OC` (stereo not drawn), the Potency is 1.69 µM (active).

Turning to `Cc1[nH]c2ccc(C(=O)OC(C)C(=O)N(C)c3ccccc3)cc2c1C` (stereo not drawn), the “activity change, negative = inhibition” value was -28.2%.

Consider `O=C(/C=C/c1ccco1)Oc1cccc2cccnc12`, for which the Potency is 15.1 µM (active).

For the compound `CC12CC3(C)CC(C)(C1)CC(C(=O)NC(=S)N1CCOCC1)(C2)C3`, the “activity change, negative = inhibition” value is -20%.

As to `O=C(Oc1ccc2c(c1)OCC2=O)c1ccccc1`, the Potency was 4.78 µM (active).

Turning to `O=C(Nc1ccccc1Cl)N1CCN(c2ccc3nnc(-c4ccccc4)n3n2)CC1`, the Potency was 6.75 µM (active).

`CCOC(=O)C(C)Sc1nc(-c2ccccn2)ncc1OC` (stereo not drawn): the Potency is 2.13 µM (active).

On to `O=C(C1CCN(c2nnc(-n3cccc3)s2)CC1)N1CCOCC1`, for which the “activity change, negative = inhibition” value was -6.36%.

`COc1ccc(/C=N/N2CCN(Cc3ccc(C)cc3)CC2)cc1Br`: the Potency is 15.1 µM (active).

Turning to `NC(=O)c1ccc(NC(=O)COC(=O)/C=C/c2ccc(Br)o2)cc1`, the “activity change, negative = inhibition” value is -25.7%.

Regarding `Nn1c(SCC(=O)Nc2ccc3c(c2)OCCO3)nnc1-c1ccccn1`, the Potency is 21.3 µM (active).

As to `N=C1/C(=C/c2ccc(-c3cccc(C(=O)O)c3)o2)C(=O)N=C2SC=C(c3ccccc3)N12`, the “activity change, negative = inhibition” value is -20.3%.

`O=C(NC1CCCC1)c1cc(=O)[nH]c2ccccc12`: the “activity change, negative = inhibition” value was 3.18%.

With `O=C(Oc1ccc2c(c1)OCC2=O)c1ccc(Cl)cc1`, the Potency was 2.39 µM (active).

For the compound `O=C(O)c1c(C(=O)N2N=C3/C(=C/c4ccccc4)CCCC3C2c2ccccc2)cccc1[N+](=O)[O-]` (stereo not drawn), the “activity change, negative = inhibition” value is -12.9%.

Turning to `CCOC(=O)C1=C(COC(=O)CCOc2ccccc2)NC(=O)NC1C` (stereo not drawn), the “activity change, negative = inhibition” value is -6.75%.

As for `COc1ccc(C(=O)Nc2nc(-c3ccccn3)cs2)cc1S(=O)(=O)N1CCOCC1`, the Potency is 1.51 µM (active).
